Where “and” joins values, the source holds several entries; their conditions need not be identical. Identical values can stand only once. Values without a mark were called inactive. Records with an inconclusive call do not appear. Calls of active or inactive are those of the source. Unless noted, the call rests on the fitted dose curve; in most records, active means well fitted curve in the direction sought with a large enough effect; inconclusive means small, poorly fitted or top-dose-only effect, or another doubt; inactive means no such curve, though single readings can be large; an effect the other way counts as inactive or inconclusive.

The subject of one assay is Es-2. Put plainly: Primary qHTS to identify gynecologic anti-cancer compounds using libraries of approved drugs and bioactive compounds (AID 1345084). Further: nearly all actives have a fitted effect of over 55% in size. Further: potency means the concentration at half of the fitted maximal effect. As to conditions: Gynecologic cancer cell panel viability, ATPlite luminescence, 48 h; series mostly up to 57.5 µM. The essentials:
(§1)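 Five-point cytotoxicity, 48 h drug exposure at 37 C, 5% CO2, on cells seeded 16 h beforehand. ATP content read by ATPlite luminescence.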
A general note: Quantitative high-throughput screening tests each substance at several concentrations.

In the next assay the test system is HeLa. The assay is described as above. As to conditions: Gynecologic cancer cell panel viability, ATPlite luminescence, 48 h; series mostly up to 57.5 µM. The method, boiled down:
as §1
(In general: ATP-based viability assays read luminescence as a measure of living cells.)

For a further assay, the system named is Hek293T. Described as above. As to conditions: Gynecologic cancer cell panel viability, ATPlite luminescence, 48 h, control line for the selectivity index; series mostly up to 57.5 µM. The method, boiled down:
as §1

For the next assay, the system named is JEG-3. The description is as above. As to conditions: Gynecologic cancer cell panel viability, ATPlite luminescence, 48 h; series mostly up to 57.5 µM. The method, boiled down: as §1
The test system of another assay is OV90. Described as above. The conditions noted are these: Gynecologic cancer cell panel viability, ATPlite luminescence, 48 h; series mostly up to 57.5 µM. The essentials:
as §1

Another assay deals with PA-1. The assay is described as above. As to conditions: Gynecologic cancer cell panel viability, ATPlite luminescence, 48 h; series mostly up to 57.5 µM. The essentials:
as §1

The subject of another assay is Tov-21-G. The assay is described as above. The conditions noted are these: Gynecologic cancer cell panel viability, ATPlite luminescence, 48 h; series mostly up to 57.5 µM. The essentials: as §1
For a further assay, the system named is Tov112D. The description is as above. As to conditions: Gynecologic cancer cell panel viability, ATPlite luminescence, 48 h; series mostly up to 57.5 µM. The essentials:
as §1

Assay [1] in a line: Drug repurposing screens with cells derived from glioblastoma tumor samples (AID 1345199). Further: nearly all actives have a fitted effect of over 40% in size. Further: potency means the concentration at half of the fitted maximal effect. On activity, negative = cell killing: on the % scale 0 is the no-effect control and ±100 the full control effect. The conditions noted are these: GBM patient neurospheres viability, ATP luminescence, 48 h. The essentials:
(§2)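 Four patient lines of CD133+ GBM neurospheres were screened at several concentrations; hits were retested in those lines plus three slower-growing GBM lines, using 48-hour treatment and ATP-based viability.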

In a further assay the test system is astro. Described as above. The conditions noted are these: viability, ATP luminescence, 48 h; series mostly up to 45.9 µM. The method, boiled down:
as §2

The test system of a further assay is SKOV3. Kind of assay: Primary qHTS to identify gynecologic anti-cancer compounds using libraries of approved drugs and bioactive compounds (AID 1345084). Further: nearly all actives have a fitted effect of over 55% in size. Further: potency means the concentration at half of the fitted maximal effect. As to conditions: Gynecologic cancer cell panel viability, ATPlite luminescence, 48 h; series mostly up to 57.5 µM. The method, boiled down:
as §1

For assay [2], the target named is Nuclear receptor subfamily 1 group I member 2 (Rattus norvegicus) (UniProt Q9R1A7). Kind of assay: qHTS assay for small molecule activators of the rat pregnane X receptor (rPXR) signaling pathway (AID 651751; call rule not given here; further: 0% is about no effect). The conditions noted are these: rPXR reporter cells, luciferase (One-Glo), 24 h.
Nuclear receptor subfamily 1 group I member 2 (Rattus norvegicus), sequence (Q9R1A7 whole entry, looked up): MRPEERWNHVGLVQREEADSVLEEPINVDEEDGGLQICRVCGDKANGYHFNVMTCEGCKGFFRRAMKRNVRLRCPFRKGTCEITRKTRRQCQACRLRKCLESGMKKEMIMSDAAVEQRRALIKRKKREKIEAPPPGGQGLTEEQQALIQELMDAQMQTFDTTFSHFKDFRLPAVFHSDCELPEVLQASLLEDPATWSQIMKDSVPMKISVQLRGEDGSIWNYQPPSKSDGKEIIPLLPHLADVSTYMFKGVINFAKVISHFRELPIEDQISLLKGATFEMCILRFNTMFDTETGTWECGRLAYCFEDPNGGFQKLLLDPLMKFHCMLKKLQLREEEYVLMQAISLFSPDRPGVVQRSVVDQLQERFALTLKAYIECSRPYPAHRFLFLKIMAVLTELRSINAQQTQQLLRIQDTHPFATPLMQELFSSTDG
Assay [3] is described as follows: qHTS assay for small molecule activators of the human pregnane X receptor (PXR) signaling pathway (AID 720659; call rule not given here; further: 0% is about no effect).
Setting [4] is: at 45.9 µM (top of the series), tumour line B.
Setting [5] is: at 45.9 µM (top of the series), tumour line D.
The mark [6] stands for this setting: at 46.1 µM (top of the series), tumour line C.
Setting [7] is: at 20 µM (top of the series), tumour line C.
Where [8] appears, read: at 46 µM (top of the series), tumour line A.

`O=C(CCN1CCC(c2ccccc2)C1)c1ccc2c(c1)OCCO2` (centres undefined): the Potency entry in the assay with Es-2, with HeLa, in the assay with Hek293T, with JEG-3, in the assay on OV90 and in the assay on PA-1 was “inactive” each time. In addition, the Potency entry in the assay on Tov-21-G and with Tov112D was “inactive” in each case.
Consider `CCN1CCC[C@H]1CNC(=O)c1c(OC)ccc(Br)c1OC`, for which the Potency entry in the assay with Es-2, in the assay with HeLa, in the assay on Hek293T, in the assay on JEG-3, with OV90 and in the assay on PA-1 was “inactive” in each case. Further, the Potency result in the assay with Tov-21-G, with Tov112D and in the assay on astro was “inactive” each time. Further, the activity, negative = cell killing is -5.99% in assay [1] (setting [4]), -23.8% in [1] (setting [5]) and -7.43% in assay [1] (setting [6]).
Turning to `CC(=O)[C@H]1CC[C@H]2[C@@H]3C[C@H](C)C4=CC(=O)CC[C@]4(C)[C@H]3[C@@H](O)C[C@]12C`, the Potency result with Es-2, in the assay on Hek293T, with JEG-3, in the assay on OV90, in the assay on SKOV3 and in the assay with Tov-21-G was “inactive” throughout. For the same compound, the Potency result in the assay on Tov112D is “inactive”. In the assay on HeLa, the Potency was 15.8 µM (active). In addition, the activity, negative = cell killing was 12.3% in assay [1] (setting [7]) and -24.6% in assay [1] (at 21.2 µM (top of the series), tumour line B).
On to `C=CCc1ccc(O)c(OC)c1`, for which the Potency entry in the assay with Es-2, in the assay with HeLa, in the assay on Hek293T, with JEG-3, in the assay with OV90 and in the assay on PA-1 was “inactive” each time. Further, the Potency result with Tov-21-G, in the assay on Tov112D and in the assay with astro was “inactive” each time. Further, the activity, negative = cell killing in assay [1] (setting [4]) was -13.4%; in assay [1] (setting [5]), 1.72%; in [1] (setting [8]) it was -22.5%; in assay [1] (setting [6]), 5.7%. For the same compound, the max response in assay [2] is -0.084% and 3.11%. In addition, in [3], the call was inactive.
Regarding `Oc1ccc(O)cc1`, the Potency result in the assay with Es-2, in the assay with HeLa, in the assay with Hek293T, in the assay with JEG-3, in the assay with OV90 and in the assay on PA-1 was “inactive” throughout. Further, the Potency result in the assay on SKOV3, in the assay on Tov-21-G and in the assay with Tov112D was “inactive” in each case. Also, the activity, negative = cell killing in [1] (setting [6]) is -0.769%. For the same compound, the max response in [2] is -4.09%. In addition, the call in assay [3] was inactive.
Regarding `COc1cc2c(cc1OC)C(C(C(=O)N(CCc1ccc(OC)c(OC)c1OC)CCc1ccc(OC)c(OC)c1OC)c1ccccc1)=NCC2` (centres undefined), the Potency result in the assay with Es-2, in the assay with HeLa, in the assay with Hek293T, in the assay with JEG-3, in the assay on OV90 and with PA-1 was “inactive” each time. Besides, the Potency result in the assay with SKOV3, with Tov-21-G, in the assay with Tov112D and in the assay with astro was “inactive” each time.
Consider `Oc1c(Cl)cc(Cl)cc1Sc1cc(Cl)cc(Cl)c1O`, for which the Potency entry with Es-2, with HeLa, with Hek293T, in the assay on JEG-3, in the assay with OV90 and in the assay with PA-1 was “inactive” throughout. The Potency entry in the assay on SKOV3, with Tov-21-G and in the assay on Tov112D was “inactive” each time. Moreover, in the assay with astro, the Potency was 10 µM (active). Besides, in [3], the call was inactive.
On to `CC(C)=CCC1C(=O)N(c2ccccc2)N(c2ccccc2)C1=O`, for which the Potency result in the assay with Es-2, in the assay with HeLa, with Hek293T, with JEG-3, with OV90 and in the assay with PA-1 was “inactive” in each case. Further, the Potency result in the assay with SKOV3, in the assay on Tov-21-G, with Tov112D and in the assay with astro was “inactive” in each case. The activity, negative = cell killing in assay [1] (setting [6]) is 3.79%.
As to `CC(=O)OCC(=O)NCCCOc1cccc(CN2CCCCC2)c1`, the Potency result in the assay on Es-2, in the assay with HeLa, with Hek293T, in the assay on JEG-3, in the assay with OV90 and in the assay with PA-1 was “inactive” throughout. The Potency entry in the assay on Tov-21-G, with Tov112D and with astro was “inactive” throughout. Besides, the activity, negative = cell killing in assay [1] (setting [4]) was 0.906% and -1.58%; in assay [1] (setting [5]), -12.4% and -6.14%; in assay [1] (setting [8]) it was -17.5%; in assay [1] (setting [6]) it was -13.4% and 4.52%.
Regarding `CCCCOc1ccc(OCCCN2CCOCC2)cc1`, the Potency result in the assay on Es-2, in the assay on HeLa, in the assay on Hek293T, in the assay with JEG-3, in the assay with OV90 and with PA-1 was “inactive” in each case. Further, the Potency result in the assay with SKOV3, in the assay on Tov-21-G, in the assay with Tov112D and in the assay on astro was “inactive” in each case. Also, the activity, negative = cell killing in assay [1] (setting [7]) is -6.83%. In [1] (tumour line A), the Potency was 4.47 µM (active).

Values taken from PubChem BioAssay (NCATS).
